Experimental data published in PubChem BioAssay AID2778 (National Center for Advancing Translational Sciences (NCATS), 2010).
Records with an inconclusive call do not appear. Entries that show only a call come without a potency. Active and inactive are the calls of the source. Calls follow the shape of the dose curve; as a rule, active = well fitted inhibition curve with a large enough effect; inconclusive = small, poorly fitted or top-dose-only effect, or effect the other way; inactive = flat fitted curve, though single readings scatter.

Molecular target: Menin (Homo sapiens) (UniProt O00255)
Sequence (O00255 whole entry, looked up): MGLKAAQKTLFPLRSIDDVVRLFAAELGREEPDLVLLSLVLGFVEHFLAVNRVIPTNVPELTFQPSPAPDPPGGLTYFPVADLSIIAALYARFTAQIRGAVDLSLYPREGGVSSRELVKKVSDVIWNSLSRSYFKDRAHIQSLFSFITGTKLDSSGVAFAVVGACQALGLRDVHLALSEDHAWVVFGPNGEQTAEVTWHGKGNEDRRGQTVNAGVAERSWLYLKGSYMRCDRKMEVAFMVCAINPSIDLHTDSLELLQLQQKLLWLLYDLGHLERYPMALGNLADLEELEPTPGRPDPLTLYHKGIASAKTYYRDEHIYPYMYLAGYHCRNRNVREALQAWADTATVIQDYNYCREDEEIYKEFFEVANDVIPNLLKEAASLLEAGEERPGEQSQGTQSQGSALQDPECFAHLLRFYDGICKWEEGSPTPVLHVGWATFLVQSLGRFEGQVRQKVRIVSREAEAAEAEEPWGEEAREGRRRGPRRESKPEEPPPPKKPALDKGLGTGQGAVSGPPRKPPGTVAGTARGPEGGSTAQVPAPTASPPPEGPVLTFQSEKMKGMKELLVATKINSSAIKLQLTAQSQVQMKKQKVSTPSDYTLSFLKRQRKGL
Assay: Confirmation of Inhibitors Targeting the Menin-MLL Interaction in MLL Related Leukemias: Confirmation in an HTRF (commercial TR-FRET) Assay using His-tagged menin and biotin-labeled MLL peptide
Conditions: His-menin / biotin-MLL peptide binding; series mostly up to 126 µM
Outline: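 Compounds were incubated 1 hr at ambient with a preformed His6-menin (200 nM)/biotinylated MLL-w.t. peptide (80 nM) complex in Tris pH 7.5 buffer; anti-His Eu-cryptate (3.5 nM) and SA-XL665 (10 nM) added, TR-FRET read after 1h.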

Question: For `O=C(Nc1nccs1)C(Br)C(Br)c1ccccc1` (stereo not given), which Potency is on record?
Answer: inactive

Question: For `CC(CC(=O)Nc1nc2ccccc2[nH]1)n1ccnc1` (stereo not given), which Potency is on record?
Answer: inactive

Question: `CN1CCN(CC(=O)c2ccccc2F)CC1` was tested. Which Potency did it give?
Answer: inactive

Question: `COc1ccccc1/C=N/n1c(N)c(S(=O)(=O)c2cccs2)c2nc3ccccc3nc21` was tested. Which Potency did it give?
Answer: inactive

Question: For `CC(=O)c1cccc(NS(=O)(=O)c2ccc(N/C=C\C(=O)c3ccc(F)cc3)cc2)c1`, which Potency is on record?
Answer: inactive

Question: `COc1ccc(OC)c(C(c2c(C)[nH][nH]c2=O)c2c(C)[nH][nH]c2=O)c1` was tested. Which Potency did it give?
Answer: inactive

Question: For `COc1ccc(N(CC(=O)NC2CC3CCC2C3)S(=O)(=O)c2ccc(C)cc2)cc1OC` (stereo not given), which Potency is on record?
Answer: inactive

Question: `CN(C)CCc1c[nH]c2ccc(CC3COC(=O)N3)cc12` (stereo not given) was tested. Which Potency did it give?
Answer: inactive

Question: With `O=S(=O)(Nc1cccc(-c2cn3cccnc3n2)c1)c1ccccc1` as the compound, how does the Potency read?
Answer: inactive

Question: With `CC1CCCCN1S(=O)(=O)c1ccc(C(=O)Nc2ccccc2-c2nc3ccccc3[nH]2)cc1` (stereo not given) as the compound, how does the Potency read?
Answer: inactive

Question: For `Cc1ccccc1-c1n[nH]c(=S)n1C`, which Potency is on record?
Answer: inactive

Question: Which Potency does the source give for `COc1ccc(/C=C(\C#N)C(=O)NCc2ccccc2)cc1` here?
Answer: inactive

Question: With `OC(c1ccccn1)(c1ccccn1)c1ccccn1` as the compound, how does the Potency read?
Answer: inactive

Question: Which Potency does the source give for `Cc1ccc[n+](-c2nc([O-])sc2/C=N/Nc2ccc([N+](=O)[O-])cc2)c1` here?
Answer: inactive

Question: With `O=C(C1=C(O)C(=O)N(CCN2CCOCC2)C1c1cccc(Br)c1)c1cccs1` (stereo not given) as the compound, how does the Potency read?
Answer: inactive

Question: With `CCOC(=O)N1CCN(Cc2nnc(-c3ccccc3C)o2)CC1` as the compound, how does the Potency read?
Answer: inactive

Question: How did the Potency turn out when `Cc1cccc(NC(=S)NC(NC(=O)OCc2ccccc2)C(Cl)(Cl)Cl)c1` (stereo not given) was run?
Answer: inactive

Question: `COC(=O)Cc1c(C)nc2nc(-c3ccc(OC)cc3)[nH]n2c1=O` was tested. Which Potency did it give?
Answer: inactive

Question: Which Potency does the source give for `Cc1ccc2nc(-c3ccc(NC(=O)COC(=O)c4ccc(Br)o4)cc3)sc2c1` here?
Answer: inactive

Question: Which Potency does the source give for `C=C(C)CNC(=S)Nc1cccc2cnccc12` here?
Answer: inactive

Question: Which Potency does the source give for `O=C(Cn1nc(-c2ccccc2)ccc1=O)N1CCCCC1` here?
Answer: inactive

Question: With `CCCC(c1nnnn1Cc1cccs1)N1CCN(C2CCCC2)CC1` (stereo not given) as the compound, how does the Potency read?
Answer: inactive

Question: `Cc1cnc(CNc2ccnc(-c3ccoc3)n2)cn1` was tested. Which Potency did it give?
Answer: inactive

Question: For `O=C(Cn1c(=O)c2c3c(sc2n(Cc2ccccc2)c1=O)CCCC3)NCCO`, which Potency is on record?
Answer: inactive

Question: With `Cc1ccc(NC(=O)CN(C)C(=O)COc2cccc3cccnc23)cc1` as the compound, how does the Potency read?
Answer: inactive

Question: With `CC(=O)NC1C(=O)N(CCN2CCOCC2)c2ccc(F)cc21` (stereo not given) as the compound, how does the Potency read?
Answer: inactive

Question: How did the Potency turn out when `O=C(Nc1ccc(F)c(Cl)c1)c1cc(-c2ccco2)on1` was run?
Answer: inactive

Question: With `O=S(=O)(NCCc1c[nH]c2ccccc12)c1ccccc1` as the compound, how does the Potency read?
Answer: inactive

Question: `COc1cccc(C(=O)/C=C/Nc2ccc(S(=O)(=O)Nc3ccc(C(C)=O)cc3)cc2)c1` was tested. Which Potency did it give?
Answer: inactive

Question: With `CN1CCS/C1=C/C=C1/SC(=S)N(Cc2ccccc2)C1=O` as the compound, how does the Potency read?
Answer: inactive

Question: For `Cc1ccc(NS(=O)(=O)c2csc(C(N)=O)c2)cc1C`, which Potency is on record?
Answer: inactive

Question: How did the Potency turn out when `Cc1ccc(C(=O)Sc2cccccc2=O)cc1` was run?
Answer: inactive

Question: For `CCc1ccccc1NC(=O)COc1cccc(-n2cnnn2)c1`, which Potency is on record?
Answer: inactive

Question: For `N#CC1=C(N)OC2=C(C(=O)CC(c3ccco3)C2)C1c1ccc(OCc2c(F)cccc2Cl)cc1` (stereo not given), which Potency is on record?
Answer: inactive

Question: `CCCCn1c(SCC(=O)NCc2ccc(OC)c(C(=O)O)c2)nc2cc(S(N)(=O)=O)ccc21` was tested. Which Potency did it give?
Answer: inactive
